From PubChem BioAssay AID1159580 (chemical genetic matrix, 2015)
About 2,000 (36%) of roughly 5,500 compounds were called active. Roughly 18% stayed inconclusive and do not appear here. Rule as the data show it: active = normalized growth mostly below about 0.91 (no sharp cut-off); inconclusive = no clear call, values can overlap the other calls; inactive = mostly above about 0.92. The list shows a part of the results.

Test: chemical genetic growth profiling, strain panel (AID 1159580);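 also: tested at 20 µM; growth read once vehicle control cultures reached saturation at 30 °C; 1 = growth at the plate median or of vehicle wells; lower values mean less growth of the strain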
Details: S. cerevisiae deletion strains, growth OD

Measured: normalized growth

C#CCCCCCCCCCCCC(=O)CC(O)COC(C)=O (centres undefined)
inactive: locus YAL021C, strain ccr4, stronger effect = lower value 0.964 | locus YAL026C, strain drs2, stronger effect = lower value 0.982 | locus YAL030W, strain snc1, stronger effect = lower value 0.983 | locus YBL061C, strain skt5, stronger effect = lower value 0.977 | locus YBR009C, strain hhf1, stronger effect = lower value 0.991 | locus YBR021W, strain FUR4, stronger effect = lower value 0.91 | locus YBR023C, strain chs3, stronger effect = lower value 0.978 | locus YBR171W, strain sec66, stronger effect = lower value 0.963 | locus YBR229C, strain ROT2, stronger effect = lower value 0.953 | locus YBR231C, strain swc5, stronger effect = lower value 0.977 | locus YBR279W, strain paf1, stronger effect = lower value 0.986 | locus YCL011C, strain gbp2, stronger effect = lower value 0.936 | locus YCL016C, strain dcc1, stronger effect = lower value 0.984 | locus YCL061C, strain MRC1, stronger effect = lower value 0.999 | locus YCL069W, strain vba3, stronger effect = lower value 0.975 | locus YCR088W, strain abp1, stronger effect = lower value 0.974 | locus YDL005C, strain med2, stronger effect = lower value 0.967 | locus YDL040C, strain nat1, stronger effect = lower value 0.99 | locus YDL185W, strain tfp1, stronger effect = lower value 0.959 | locus YDR001C, strain nth1, stronger effect = lower value 0.991 | locus YDR069C, strain doa4, stronger effect = lower value 0.966 | locus YDR137W, strain rgp1, stronger effect = lower value 0.854 | locus YDR150W, strain NUM1, stronger effect = lower value 0.964 | locus YDR159W, strain sac3, stronger effect = lower value 0.989 | locus YDR195W, strain ref2 1.04 | locus YDR297W, strain sur2, stronger effect = lower value 0.979 | locus YDR334W, strain swr1, stronger effect = lower value 0.98 | locus YDR335W, strain msn5, stronger effect = lower value 0.973 | locus YDR388W, stronger effect = lower value 0.975 | locus YEL003W, strain gim4, stronger effect = lower value 0.951 | locus YEL037C, strain rad23, stronger effect = lower value 0.979 | locus YEL061C, strain CIN8 (second series), stronger effect = lower value 0.98 | locus YER015W, strain faa2, stronger effect = lower value 0.991 | locus YER016W, strain bim1, stronger effect = lower value 0.99 | locus YER110C, stronger effect = lower value 0.967 | locus YER111C, strain swi4, stronger effect = lower value 0.964 | locus YER155C, strain BEM2 (second series), stronger effect = lower value 0.9 | locus YFR010W, strain ubp6, stronger effect = lower value 0.974 | locus YGL167C, strain pmr1, stronger effect = lower value 0.991 | locus YGL173C, strain kem1, stronger effect = lower value 0.979 | locus YGL227W, strain vid30, stronger effect = lower value 0.974 | locus YGL240W, strain doc1, stronger effect = lower value 0.969 | locus YGL253W, strain hxk2, stronger effect = lower value 0.981 | locus YHR013C, strain ard1, stronger effect = lower value 0.849 | locus YHR027C, strain rpn1, stronger effect = lower value 0.989 | locus YHR094C, strain hxt1, stronger effect = lower value 0.961 | locus YHR142W, strain chs7, stronger effect = lower value 0.884 | locus YHR200W, strain rpn10, stronger effect = lower value 0.977 | locus YIL073C, strain SPO22, stronger effect = lower value 0.739 | locus YIL125W, strain kgd1, stronger effect = lower value 0.97 | locus YIR030C, strain dcg1, stronger effect = lower value 0.945 | locus YJL092W, strain hpr5, stronger effect = lower value 0.965 | locus YJL095W, strain BCK1 (second series), stronger effect = lower value 0.985 | locus YJL115W, strain asf1, stronger effect = lower value 0.991 | locus YJL154C, strain vps35, stronger effect = lower value 0.984 | locus YJL164C, strain tpk1, stronger effect = lower value 0.945 | locus YJL166W, strain qcr8, stronger effect = lower value 0.909 | locus YJL168C, strain set2, stronger effect = lower value 0.979 | locus YJL187C, strain SWE1, stronger effect = lower value 0.978
active: locus YAL013W, strain DEP1, stronger effect = lower value 0.909 | locus YCL029C, strain bik1, stronger effect = lower value 0.901 | locus YDL035C, strain GPR1, stronger effect = lower value 0.8 | locus YDL074C, strain BRE1, stronger effect = lower value 0.622 | locus YDL101C, strain DUN1, stronger effect = lower value 0.84 | locus YDL134C, strain PPH21, stronger effect = lower value 0.807 | locus YDL192W, strain arf1, stronger effect = lower value 0.912 | locus YDR101C, strain arx1, stronger effect = lower value 0.881 | locus YDR162C, strain NBP2, stronger effect = lower value 0.642 | locus YDR318W, strain mcm21, stronger effect = lower value 0.819 | locus YDR392W, strain spt3, stronger effect = lower value 0.476 | locus YDR502C, strain sam2, stronger effect = lower value 0.799 | locus YEL061C, strain CIN8, stronger effect = lower value 0.855 | locus YER155C, strain BEM2, stronger effect = lower value 0.585 | locus YER167W, strain BCK2, stronger effect = lower value 0.807 | locus YGL078C, strain dbp3, stronger effect = lower value 0.916 | locus YGL086W, strain mad1, stronger effect = lower value 0.867 | locus YGL248W, strain PDE1, stronger effect = lower value 0.788 | locus YGR078C, strain PAC10, stronger effect = lower value 0.708 | locus YGR135W, strain pre9, stronger effect = lower value 0.739 | locus YGR229C, strain SMI1, stronger effect = lower value 0.651 | locus YGR252W, strain gcn5, stronger effect = lower value 0.705 | locus YHR030C, strain SLT2, stronger effect = lower value 0.911 | locus YHR079C, strain IRE1 (second series), stronger effect = lower value 0.816 | locus YHR129C, strain ARP1, stronger effect = lower value 0.837 | locus YIL066C, strain RNR3, stronger effect = lower value 0.722 | locus YJL095W, strain BCK1, stronger effect = lower value 0.665 | locus YJL129C, strain trk1, stronger effect = lower value 0.843 | locus YJL134W, strain LCB3, stronger effect = lower value 0.892 | locus YJL187C, strain SWE1 (second series), stronger effect = lower value 0.839
